A short description of experiment [1]: NCI Yeast Anticancer Drug Screen. Data for the rad50 strain (AID 155).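 Note: 0% = growth of vehicle-only cultures of the same strain.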 To be noted: S. cerevisiae rad50 strain growth inhibition; at 50.0 µM; hits give high values. An outline of the steps:
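Vehicle-treated cultures provide the reference for the growth inhibition reported for compound-exposed, repair-deficient yeast.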

A short description of experiment [2]: NCI Yeast Anticancer Drug Screen. Data for the mec2-1 strain (AID 157). Particulars: S. cerevisiae mec2-1 strain, at 50.0 µM, hits give high values. A digest of the protocol: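 Using mec2-1 yeast: add compound, measure growth, express inhibition versus vehicle-treated cultures.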
Experiment [3] in a line: NCI Yeast Anticancer Drug Screen. Data for the sgs1 mgt1 strain (AID 161).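 Note: 0% = growth of cultures given vehicle only.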 Particulars: S. cerevisiae sgs1 mgt1 strain, at 50.0 µM, hits give high values. An outline of the steps:
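Yeast cells carrying a defined DNA-repair defect were exposed to test compounds. Growth inhibition was measured relative to vehicle-treated controls.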

Experiment [4] is described as follows: NCI Yeast Anticancer Drug Screen. Data for the cln2 rad14 strain (AID 165).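 Note: 0% = growth equal to vehicle treated cultures.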 To be noted: S. cerevisiae cln2 rad14 strain, at 50.0 µM, hits give high values. An outline of the steps:
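Yeast strain cln2 rad14, bearing defects in cell cycle control and DNA repair, serves as the test system; values reflect growth inhibition compared with vehicle.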

The nature of experiment [5]: NCI Yeast Anticancer Drug Screen. Data for the bub3 strain (AID 167). To be noted: S. cerevisiae bub3 mutant strain, at 50.0 µM, hits give high values. An outline of the steps:
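Mutant yeast screening strain plus compound; vehicle-treated cultures serve as the 0% inhibition reference.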

Experiment [6] in a line: NCI Yeast Anticancer Drug Screen. Data for the mlh1 rad18 strain (AID 175). To be noted: S. cerevisiae mlh1 rad18 strain growth inhibition; at 50.0 µM; hits give high values. An outline of the steps: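 Steps: expose repair-defective yeast to compound; measure growth; express inhibition against vehicle-treated controls.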

Each structure is given as a SMILES string. This is part of a sample that, as a whole, favours compounds with a hit. Of some 79,000 tested, about 15% had one in any assay. Values without a mark were called inactive. Calls of active or inactive are those of the source. Cut-off read from the data, not from the text of the source: active = growth inhibition above about 70%; inactive = the rest.

Regarding `COc1ccc(OC)c(/C=C/c2ccc(NC(=O)Nc3ccccc3Cl)cc2)c1`, the growth inhibition in experiment [1] is 10.8%; in experiment [2], 2.3%; in experiment [3], -7.9%; in experiment [4], -39.1%; in experiment [5], 1.2%; in experiment [6] it was 13.8%.
`COc1ccc2c3c([nH]c2c1)[C@H]1C[C@H]2[C@H](C[C@@H](O)[C@H](OC)[C@H]2C(=O)O)CN1CC3`: the growth inhibition in experiment [1] is 26.3%; in experiment [2] it was 21%; in experiment [3], -18.9%; in experiment [4] it was 1.85%; in experiment [5], 23.6%; in experiment [6], 30.4%.
On to `NC(=O)c1sc(N2CCCC2)nc1N`, for which the growth inhibition in experiment [1] is 13.2%; in experiment [2], 23.9%; in experiment [3], 22.1%; in experiment [4], 0.95%; in experiment [5], 9.8%; in experiment [6], 9.05%.
For the molecule `CCNc1ncc2nc(CC(=O)OC)c(=O)n(CC)c2n1`, the growth inhibition is -10.3% in experiment [1]; 1.6% in experiment [2]; 4.75% in experiment [3]; -75.6% in experiment [4]; 10.5% in experiment [5]; -4.4% in experiment [6].
`Cc1cc(C)c(N)c(C(=O)O)c1`: the growth inhibition in experiment [1] was -46.5%; in experiment [2] it was -34.6%; in experiment [3], -39.8%; in experiment [4], -16.1%; in experiment [5], -47%; in experiment [6] it was -15.9%.
Turning to `C[C@]12CCC(=O)C=C1CC[C@@H]1[C@@H]2[C@@H](O)C[C@@]2(C)[C@H]1CC[C@]2(O)C(=O)CO`, the growth inhibition in experiment [1] is 12.7%; in experiment [2] it was 2.25%; in experiment [3] it was -31.6%; in experiment [4], 7%; in experiment [5], -30.1%; in experiment [6], -35%.
In the case of `C/C(=N\N(C)/C=N/S(C)(=O)=O)c1ccccc1`, the growth inhibition was 7.85% in experiment [1]; 9.5% in experiment [2]; 24.5% in experiment [3]; 74.5% (active) in experiment [4]; -2.9% in experiment [5]; -3.25% in experiment [6].
Take `O=C(Nc1cccc2ccccc12)c1ccco1`: the growth inhibition in experiment [1] was 14.8%; in experiment [2], 16.5%; in experiment [3], 8.6%; in experiment [4] it was 3.8%; in experiment [5], 1.65%; in experiment [6], 7.9%.
On to `CN(C)c1cccc([N+](=O)[O-])c1`, for which the growth inhibition is -54.5% in experiment [1]; -11% in experiment [2]; -44.6% in experiment [3]; -32.5% in experiment [4]; -35.4% in experiment [5]; -48.8% in experiment [6].
Consider `COC1CC(C)(NC(=O)C(F)(F)F)C2OC(c3ccccc3)OCC2O1` (stereo not given), for which the growth inhibition in experiment [1] was -25%; in experiment [2], -17.7%; in experiment [3], -41.4%; in experiment [4] it was -35%; in experiment [5], -3.85%; in experiment [6], -9.65%.
On to `COC1OC(CO)C(O)C(NC(=O)[C@H](Cc2ccccc2)NC(=O)OCc2ccccc2)C1O` (stereo not given in full), for which the growth inhibition in experiment [1] was 16.6%; in experiment [2], 0.75%; in experiment [3] it was 0.95%; in experiment [4], 8.65%; in experiment [5], 0.45%; in experiment [6], 14%.
On to `CCC(=O)O[C@@H]1C2C(OC(C)=O)C34COC(C)([C@@H]3C3C(C[C@]3(C)OC(C)=O)[C@@H](OC(=O)c3ccccc3)C4=O)[C@H](OC(C)=O)[C@@]2(OC(C)=O)C[C@@H]1C` (stereo not given in full), for which the growth inhibition was 4.2% in experiment [1]; -6.65% in experiment [2]; 4.85% in experiment [3]; 0.45% in experiment [4]; 9.95% in experiment [5]; 4.35% in experiment [6].
As for `CCOC(=O)N1CCN(P(=O)(Nc2ccc3nc(NC(=O)OC)[nH]c3c2)Oc2ccccc2)CC1` (stereo not given), the growth inhibition in experiment [1] is -38.5%; in experiment [2] it was -6.9%; in experiment [3], 0.55%; in experiment [4] it was -9.4%; in experiment [5], -9.65%; in experiment [6] it was -37.1%.
As for `O=C(O)C#Cc1ccc([N+](=O)[O-])cc1`, the growth inhibition in experiment [1] is 13.6%; in experiment [2], -7.6%; in experiment [3], 2.35%; in experiment [4], -20.2%; in experiment [5] it was -11.9%; in experiment [6], 16.5%.
With `CNC(=O)NC1NC(=O)N(C)C1=O` (stereo not given), the growth inhibition in experiment [1] is 0.3%; in experiment [2], -12.7%; in experiment [3], -0.4%; in experiment [4] it was -14.6%; in experiment [5], -0.45%; in experiment [6], -12.7%.
Take `CNc1c([N+](=O)[O-])cc2[nH]c(C)nc2c1[N+](=O)[O-]`: the growth inhibition is 22.4% in experiment [1]; 19.3% in experiment [2]; 42.9% in experiment [3]; 0.05% in experiment [4]; 0.95% in experiment [5]; 11.6% in experiment [6].
In the case of `COc1ccccc1NC(=O)/C(=C\n1c(=S)[nH]c2ccc([N+](=O)[O-])cc21)C(C)=O`, the growth inhibition in experiment [1] is -9.7%; in experiment [2], -10.4%; in experiment [3] it was 2.55%; in experiment [4], -6.25%; in experiment [5], 4.95%; in experiment [6], -4.15%.
As to `N#CCC(=O)N/N=C\C(O)C(O)C(O)C(O)CO` (stereo not given), the growth inhibition in experiment [1] was 0.1%; in experiment [2], 2.6%; in experiment [3] it was -10.8%; in experiment [4], -1.45%; in experiment [5], 4.5%; in experiment [6], 11.1%.
With `CN(CCCn1ccnc1[N+](=O)[O-])CCCn1ccnc1[N+](=O)[O-]`, the growth inhibition in experiment [1] is -28.1%; in experiment [2], -12.6%; in experiment [3] it was -0.35%; in experiment [4] it was 3.85%; in experiment [5], -5.05%; in experiment [6] it was 11.6%.
On to `O=C1OC(c2cccc(Cl)c2)=N/C1=C\c1ccc(O)cc1`, for which the growth inhibition in experiment [1] was 15.8%; in experiment [2], 9.85%; in experiment [3] it was 15.6%; in experiment [4], 8.35%; in experiment [5], 1.45%; in experiment [6], -3.2%.

These data come from PubChem BioAssay (NCI).
